# Data from the supplement of paper PMC10849652.
# The full data set covers some 7,900 targets. This sample favours those with a hit. About 0.6% of all pairs of compound and target were hits. Values without a mark were called inactive.
# Tests used:
# Assay in all cases: log2 fold change, soluble protein after heating vs DMSO (PISA); higher = thermal stabilisation; K562 cells, 10 uM, 30 min; active = over 0.2 and 3.5 SD of the protein, either way, in both replicates (recomputed)
# bafetinib = compound: Cc1ccc(NC(=O)c2ccc(CN3CC[C@H](N(C)C)C3)c(C(F)(F)F)c2)cc1Nc1nccc(-c2cncnc2)n1 [bafetinib]
# Method in brief: (§1)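 K562 cells at 2×10^6 cells/mL were treated with 10 μM compound for 30 min. Aliquots were heated for 3 min across 48°C-58°C, pooled, and extracted in PBS with 0.5% NP-40 at 4°C; soluble protein was the supernatant after 21,000xg for 90 min. Soluble protein was quantified by TMTpro 16plex LC-MS/MS with channel sums equalised, and reported as log2 fold change in thermal stability against DMSO controls, with values from duplicates.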
# nilotinib = compound: Cc1cn(-c2cc(NC(=O)c3ccc(C)c(Nc4nccc(-c5cccnc5)n4)c3)cc(C(F)(F)F)c2)cn1 [nilotinib]
# Method in brief: as §1
# [1] = compound: Cc1nc(Nc2n[nH]c3c2CN(C(=O)N[C@H](CN(C)C)c2ccccc2)C3(C)C)c2sccc2n1
# Method in brief: as §1
# dasatinib = compound: Cc1nc(Nc2ncc(C(=O)Nc3c(C)cccc3Cl)s2)cc(N2CCN(CCO)CC2)n1 [dasatinib]
# Method in brief: as §1
# [2] = compound: Cc1ncc(-c2ccnc(Nc3ccc(S(C)(=O)=O)cc3)n2)n1C(C)C
# Method in brief: as §1
# tipifarnib = compound: Cn1cncc1[C@@](N)(c1ccc(Cl)cc1)c1ccc2c(c1)c(-c1cccc(Cl)c1)cc(=O)n2C [tipifarnib]
# Method in brief: as §1
# mubritinib = compound: FC(F)(F)c1ccc(/C=C/c2nc(COc3ccc(CCCCn4ccnn4)cc3)co2)cc1 [mubritinib]
# Method in brief: as §1
# [3] = compound: NC(=O)Nc1cc(-c2cccc(F)c2)sc1C(=O)N[C@H]1CCCNC1
# Method in brief: as §1
# [4] = compound: NC1(c2ccc(-c3nc4ccn5c(=O)[nH]nc5c4cc3-c3ccccc3)cc2)CCC1
# Method in brief: as §1
# [5] = compound: NCC(=O)Nc1ccc(-n2nc(C(F)(F)F)cc2-c2ccc3c(ccc4ccccc43)c2)cc1
# Method in brief: as §1
# entinostat = compound: Nc1ccccc1NC(=O)c1ccc(CNC(=O)OCc2cccnc2)cc1 [entinostat]
# Method in brief: as §1
# citarinostat = compound: O=C(CCCCCCNC(=O)c1cnc(N(c2ccccc2)c2ccccc2Cl)nc1)NO [citarinostat]
# Method in brief: as §1
# silmitasertib = compound: O=C(O)c1ccc2c(c1)nc(Nc1cccc(Cl)c1)c1ccncc12 [silmitasertib]
# Method in brief: as §1
# [6] = compound: O=C1NC(=O)C(c2cnc3ccccn23)=C1c1cn2c3c(cc(F)cc13)CN(C(=O)N1CCCCC1)CC2
# Method in brief: as §1
# [7] = compound: c1cc(OCCN2CCCCC2)cc(-c2n[nH]c3ccc(-c4nnc[nH]4)cc23)c1
# Method in brief: as §1
# [8] = compound: Cn1cc(-c2ccc3c(c2)CCN3C(=O)Cc2cccc(C(F)(F)F)c2)c2c(N)ncnc21
# Method in brief: as §1
# [9] = compound: Cn1cc(-c2ccc3nnc(C(F)(F)c4ccc5ncccc5c4)n3n2)cn1
# Method in brief: as §1
# [10] = compound: NC(=O)c1cnc(N[C@@H]2CCCC[C@@H]2N)nc1Nc1cccc(-n2nccn2)c1
# Method in brief: as §1
# [11] = compound: Cc1cccc(CC(=O)N2CCc3c2ccc(-c2cn(C)c4ncnc(N)c24)c3F)n1
# Method in brief: as §1
# vorinostat = compound: O=C(CCCCCCC(=O)Nc1ccccc1)NO [vorinostat]
# Method in brief: as §1
# UniProt Q6NXR4, sequence (Q6NXR4 whole entry, looked up): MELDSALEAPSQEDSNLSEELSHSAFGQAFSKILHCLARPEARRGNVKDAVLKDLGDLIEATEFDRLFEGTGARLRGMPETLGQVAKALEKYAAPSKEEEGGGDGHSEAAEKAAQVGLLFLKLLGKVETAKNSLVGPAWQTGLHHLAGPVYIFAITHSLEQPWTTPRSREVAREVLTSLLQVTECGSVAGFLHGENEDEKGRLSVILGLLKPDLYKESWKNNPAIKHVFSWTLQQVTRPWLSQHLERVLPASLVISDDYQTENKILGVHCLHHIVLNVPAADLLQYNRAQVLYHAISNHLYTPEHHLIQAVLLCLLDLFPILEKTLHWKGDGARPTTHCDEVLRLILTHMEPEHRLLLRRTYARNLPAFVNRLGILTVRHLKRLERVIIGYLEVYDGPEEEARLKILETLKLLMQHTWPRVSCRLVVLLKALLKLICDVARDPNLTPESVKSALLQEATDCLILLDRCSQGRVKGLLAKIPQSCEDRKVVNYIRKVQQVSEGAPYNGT
# UniProt P49815, sequence (P49815 whole entry, looked up): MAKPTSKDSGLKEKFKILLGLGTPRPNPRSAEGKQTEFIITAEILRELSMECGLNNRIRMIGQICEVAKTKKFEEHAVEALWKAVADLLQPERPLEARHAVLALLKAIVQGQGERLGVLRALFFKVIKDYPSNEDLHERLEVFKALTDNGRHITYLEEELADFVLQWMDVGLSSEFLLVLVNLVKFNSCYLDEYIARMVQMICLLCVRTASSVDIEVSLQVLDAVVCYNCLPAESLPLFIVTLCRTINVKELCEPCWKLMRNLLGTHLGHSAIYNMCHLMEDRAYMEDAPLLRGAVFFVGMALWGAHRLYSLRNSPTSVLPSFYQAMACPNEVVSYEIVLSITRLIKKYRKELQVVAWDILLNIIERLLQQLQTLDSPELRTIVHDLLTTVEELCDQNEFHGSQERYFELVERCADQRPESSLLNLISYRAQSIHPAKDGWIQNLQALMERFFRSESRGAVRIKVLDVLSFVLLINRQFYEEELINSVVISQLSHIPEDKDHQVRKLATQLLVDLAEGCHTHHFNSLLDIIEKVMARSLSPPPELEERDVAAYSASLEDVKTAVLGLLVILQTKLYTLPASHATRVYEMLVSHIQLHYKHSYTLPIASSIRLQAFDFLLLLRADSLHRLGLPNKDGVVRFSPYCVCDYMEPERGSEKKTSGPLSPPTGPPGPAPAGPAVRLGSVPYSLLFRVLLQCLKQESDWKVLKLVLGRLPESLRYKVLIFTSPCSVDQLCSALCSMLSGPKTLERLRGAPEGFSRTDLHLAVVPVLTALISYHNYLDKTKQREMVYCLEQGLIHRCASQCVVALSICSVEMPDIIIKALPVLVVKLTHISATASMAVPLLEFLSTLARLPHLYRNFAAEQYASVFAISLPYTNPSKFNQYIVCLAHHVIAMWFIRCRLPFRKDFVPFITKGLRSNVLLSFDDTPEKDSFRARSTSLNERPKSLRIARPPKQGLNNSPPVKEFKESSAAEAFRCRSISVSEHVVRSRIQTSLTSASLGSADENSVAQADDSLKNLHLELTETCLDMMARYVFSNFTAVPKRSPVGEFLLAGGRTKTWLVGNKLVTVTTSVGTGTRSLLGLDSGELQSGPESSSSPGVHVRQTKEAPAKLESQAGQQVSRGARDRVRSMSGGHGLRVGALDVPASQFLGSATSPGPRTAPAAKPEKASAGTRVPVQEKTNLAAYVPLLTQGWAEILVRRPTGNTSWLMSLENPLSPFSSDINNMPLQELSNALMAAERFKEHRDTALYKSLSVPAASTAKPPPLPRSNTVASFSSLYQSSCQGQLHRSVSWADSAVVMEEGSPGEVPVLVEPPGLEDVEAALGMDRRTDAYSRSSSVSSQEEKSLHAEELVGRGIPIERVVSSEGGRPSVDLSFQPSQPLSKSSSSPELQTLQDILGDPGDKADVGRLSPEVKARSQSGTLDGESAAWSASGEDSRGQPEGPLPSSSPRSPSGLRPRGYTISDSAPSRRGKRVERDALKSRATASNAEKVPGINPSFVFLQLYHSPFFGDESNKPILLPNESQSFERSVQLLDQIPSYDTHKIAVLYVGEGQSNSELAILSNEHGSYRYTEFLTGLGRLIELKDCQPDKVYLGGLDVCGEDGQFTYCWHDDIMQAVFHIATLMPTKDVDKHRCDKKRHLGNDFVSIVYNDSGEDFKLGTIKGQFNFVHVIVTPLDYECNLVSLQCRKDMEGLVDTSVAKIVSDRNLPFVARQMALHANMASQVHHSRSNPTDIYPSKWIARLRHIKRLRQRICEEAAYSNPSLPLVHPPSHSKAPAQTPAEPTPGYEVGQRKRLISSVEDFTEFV
# UniProt Q6PID6, sequence (Q6PID6 whole entry, looked up): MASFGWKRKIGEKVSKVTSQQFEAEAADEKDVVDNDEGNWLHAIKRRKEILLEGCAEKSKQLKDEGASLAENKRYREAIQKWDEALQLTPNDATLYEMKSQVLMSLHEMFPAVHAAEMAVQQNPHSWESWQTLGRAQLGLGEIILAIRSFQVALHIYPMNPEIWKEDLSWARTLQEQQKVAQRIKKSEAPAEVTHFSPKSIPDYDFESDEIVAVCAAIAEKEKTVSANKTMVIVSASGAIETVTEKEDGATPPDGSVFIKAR
# UniProt Q629K1, sequence (Q629K1 whole entry, looked up): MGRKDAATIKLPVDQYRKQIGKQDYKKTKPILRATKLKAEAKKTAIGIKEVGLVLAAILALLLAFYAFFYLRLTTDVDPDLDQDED
# UniProt P57081, sequence (P57081 whole entry, looked up): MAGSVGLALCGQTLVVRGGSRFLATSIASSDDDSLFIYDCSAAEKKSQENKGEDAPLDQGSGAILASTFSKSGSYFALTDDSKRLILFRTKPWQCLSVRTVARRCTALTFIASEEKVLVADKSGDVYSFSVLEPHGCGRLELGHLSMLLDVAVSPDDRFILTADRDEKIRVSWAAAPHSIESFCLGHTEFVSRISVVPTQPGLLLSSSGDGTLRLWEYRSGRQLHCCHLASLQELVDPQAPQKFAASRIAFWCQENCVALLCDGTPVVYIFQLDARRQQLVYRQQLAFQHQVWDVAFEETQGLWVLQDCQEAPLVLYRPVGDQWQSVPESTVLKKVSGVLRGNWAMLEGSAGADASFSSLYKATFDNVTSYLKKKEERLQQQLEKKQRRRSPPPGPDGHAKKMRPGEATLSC
# UniProt Q8N2K1, sequence (Q8N2K1 whole entry, looked up): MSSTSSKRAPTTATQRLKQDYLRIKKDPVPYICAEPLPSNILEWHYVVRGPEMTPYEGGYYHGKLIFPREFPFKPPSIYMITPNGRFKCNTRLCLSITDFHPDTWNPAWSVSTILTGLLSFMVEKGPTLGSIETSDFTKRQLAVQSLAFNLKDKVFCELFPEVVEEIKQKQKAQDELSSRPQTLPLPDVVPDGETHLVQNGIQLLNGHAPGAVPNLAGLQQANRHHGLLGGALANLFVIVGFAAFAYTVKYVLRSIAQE
# UniProt Q8NE00, sequence (Q8NE00 whole entry, looked up): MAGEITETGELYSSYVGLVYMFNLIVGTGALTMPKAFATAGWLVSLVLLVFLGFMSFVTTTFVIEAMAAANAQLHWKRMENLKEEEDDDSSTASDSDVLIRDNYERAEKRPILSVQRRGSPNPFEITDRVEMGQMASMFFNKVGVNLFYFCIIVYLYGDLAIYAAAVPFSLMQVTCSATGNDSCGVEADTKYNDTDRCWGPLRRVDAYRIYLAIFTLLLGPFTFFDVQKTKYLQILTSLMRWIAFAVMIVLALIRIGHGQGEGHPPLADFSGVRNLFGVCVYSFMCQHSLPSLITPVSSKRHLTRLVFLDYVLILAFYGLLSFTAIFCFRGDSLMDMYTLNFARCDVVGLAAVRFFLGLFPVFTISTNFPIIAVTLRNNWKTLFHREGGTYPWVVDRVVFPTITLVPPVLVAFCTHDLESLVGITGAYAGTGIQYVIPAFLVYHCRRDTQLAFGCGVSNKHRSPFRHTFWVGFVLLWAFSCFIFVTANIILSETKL
# UniProt O60784, sequence (O60784 whole entry, looked up): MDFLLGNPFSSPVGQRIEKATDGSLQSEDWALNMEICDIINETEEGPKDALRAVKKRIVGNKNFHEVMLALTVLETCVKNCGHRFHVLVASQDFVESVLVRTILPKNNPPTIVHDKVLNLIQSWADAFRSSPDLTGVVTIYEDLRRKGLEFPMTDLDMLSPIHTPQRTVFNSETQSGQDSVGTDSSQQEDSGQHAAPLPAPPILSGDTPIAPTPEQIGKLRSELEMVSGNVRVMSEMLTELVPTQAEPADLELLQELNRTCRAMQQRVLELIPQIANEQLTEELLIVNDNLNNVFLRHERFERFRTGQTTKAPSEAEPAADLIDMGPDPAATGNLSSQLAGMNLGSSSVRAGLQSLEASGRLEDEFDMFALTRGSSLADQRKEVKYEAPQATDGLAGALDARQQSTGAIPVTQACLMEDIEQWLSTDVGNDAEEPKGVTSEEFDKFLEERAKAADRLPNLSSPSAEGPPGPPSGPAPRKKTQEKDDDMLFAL
# UniProt Q9Y5K5, sequence (Q9Y5K5 whole entry, looked up): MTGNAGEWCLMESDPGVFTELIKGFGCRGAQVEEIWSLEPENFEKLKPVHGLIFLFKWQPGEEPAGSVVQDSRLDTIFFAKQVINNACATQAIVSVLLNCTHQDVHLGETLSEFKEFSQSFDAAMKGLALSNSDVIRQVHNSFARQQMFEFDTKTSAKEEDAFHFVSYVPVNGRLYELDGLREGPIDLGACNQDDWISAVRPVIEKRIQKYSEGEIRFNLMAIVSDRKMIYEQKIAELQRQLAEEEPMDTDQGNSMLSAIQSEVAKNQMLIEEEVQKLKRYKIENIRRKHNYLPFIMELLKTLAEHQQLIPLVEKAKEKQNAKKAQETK
# UniProt O00124, sequence (O00124 whole entry, looked up): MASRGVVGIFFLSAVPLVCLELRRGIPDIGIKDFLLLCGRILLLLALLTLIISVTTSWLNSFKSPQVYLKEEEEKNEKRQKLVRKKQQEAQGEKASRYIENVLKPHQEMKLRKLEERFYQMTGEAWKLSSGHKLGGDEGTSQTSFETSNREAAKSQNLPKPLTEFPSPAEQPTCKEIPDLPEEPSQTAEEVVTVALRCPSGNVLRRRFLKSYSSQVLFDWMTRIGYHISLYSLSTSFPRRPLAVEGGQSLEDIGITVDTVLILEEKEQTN
Target,log2 fold change (bafetinib),log2 fold change (nilotinib),log2 fold change [1],log2 fold change (dasatinib),log2 fold change [2],log2 fold change (tipifarnib),log2 fold change (mubritinib),log2 fold change [3],log2 fold change [4],log2 fold change [5],log2 fold change (entinostat),log2 fold change (citarinostat),log2 fold change (silmitasertib),log2 fold change [6],log2 fold change [7],log2 fold change [8],log2 fold change [9],log2 fold change [10],log2 fold change [11],log2 fold change (vorinostat)
"WDR46, A0A0G2JJL1",0.339,-0.094,0.202,0.381,0.105,0.171,-0.051,0.222,0.515,0.146,-0.113,-0.163,0.247,0.284,0.013,,,,,
TRIQK (UniProt Q629K1),-0.059,,,0.007,,,-0.002,0.013,-0.044,,-0.083,,0,-0.235,,-0.007,-0.03,,,
TTI2 (UniProt Q6NXR4),0.06,-0.028,-0.068,-0.005,0.077,-0.059,-0.063,0.024,0.016,-0.074,-0.004,-0.035,-0.047,0.059,-0.023,-0.017,-0.007,-0.038,,
TOM1L2 (UniProt Q6ZVM7),,-0.047,-0.127,-0.091,-0.125,,,0.089,,-0.098,0.036,,,-0.043,,0.028,,-0.136,,
ULBP1 (UniProt Q9BZM6),,,,0.083,,-0.097,0.004,-0.045,-0.227,-0.039,0.099,,0.013,-0.188,,0.068,-0.11,0.026,,
TTC26,-0.04,,,,,,,,,0.006,,,,,,,0.04,,,
TOM1 (UniProt O60784),-0.288,,,,,,-0.222,0.044,-0.176,,0.062,,0.017,-0.077,,,,,-0.105,0.048
VDAC1 (UniProt C9JI87),-0.152,-0.009,-0.048,0.277,-0.106,0.242,0.133,-0.145,-0.065,,-0.158,-0.153,0.024,-0.09,0.044,-0.16,0.22,-0.166,,
WDR75 (UniProt Q8IWA0),0.019,-0.214,0.041,0.085,0.109,-0.021,-0.329,,0.173,-0.125,,,0.086,0.17,,-0.252,-0.045,-0.004,,
UBXN8 (UniProt O00124),-0.112,,,-0.056,,0.048,,-0.139,,-0.344,0.046,0.037,,-0.05,-0.143,0.017,-0.439,-0.103,-0.086,-0.055
TTC33 (UniProt Q6PID6),0.049,,,0.043,,-0.03,0.113,-0.1,-0.197,-0.133,-0.123,-0.038,0.151,-0.08,0.003,-0.084,-0.069,-0.158,0.181,-0.072
USP48 (UniProt Q86UV5),0.045,-0.294,-0.495,,-0.016,,0.117,-0.077,-0.242,,0.164,-0.024,0.185,,0.076,,,,,
TMEM104 (UniProt Q8NE00),,0.019,-0.003,0.009,-0.013,0.035,-0.089,,0.232,,,-0.063,0.097,0.143,-0.051,0.066,0.095,0.08,0.172,0.068
U2AF1L5 (UniProt P0DN76),0.047,0.025,-0.669,-0.017,-0.108,,0.173,,0.07,-0.295,,-0.28,-0.024,,-0.146,,,0.047,,
WDR4 isoform 3 (UniProt P57081),0.125,,,,,,,-0.103,,,-0.02,,,-0.135,,,,,0.057,-0.118
UTP20 (UniProt O75691),,,,,,0.089,,,,,,,,0.009,,,,,,

Target,log2 fold change (bafetinib),log2 fold change (nilotinib),log2 fold change [1],log2 fold change (dasatinib),log2 fold change [2],log2 fold change (tipifarnib),log2 fold change (mubritinib),log2 fold change [3],log2 fold change [4],log2 fold change [5],log2 fold change (entinostat),log2 fold change (citarinostat),log2 fold change (silmitasertib),log2 fold change [6],log2 fold change [7],log2 fold change [8],log2 fold change [9],log2 fold change [10],log2 fold change [11],log2 fold change (vorinostat)
TSC2 (UniProt P49815),-0.024,,,,,0.019,-0.048,-0.038,0.214,,-0.061,0.273,0.107,0.105,-0.594 (active),0.066,0.047,-0.074,0.109,0.125
UBE3B (UniProt Q7Z3V4),-0.134,0.072,0.03,-0.028,0.116,-0.112,,0.034,,,-0.046,,,-0.037,,-0.062,0.103,-0.043,,
UCHL5 isoform 3 (UniProt Q9Y5K5),0.151,-0.104,0.076,,-0.08,-0.085,0.049,0.037,-0.277,0.05,0.098,0.113,-0.002,-0.054,-0.028,-0.052,-0.064,0.156,,
TRPT1 isoform 4 (UniProt Q86TN4),,,,,,,0.041,0.037,0,,0.123,0.029,0.059,,-0.025,,-0.011,0.235,,
WARS1 (UniProt G3V3P2),-0.076,,,,,,,-0.196,,,-0.074,,,,,,,,,
WARS1 (UniProt G3V339),,,,,,,,,,,,,,-0.387,,,,,,
TUBA4A (UniProt C9JJQ8),0.116,,,-0.082,,0.047,,-0.035,,0.053,0.093,0.039,,,0.206,0.012,,,,
WARS1 (UniProt G3V5U1),-0.569,,,,,,-0.161,-0.609,-0.142,,-0.218,-0.608,0.297,-0.761,-0.083,,,,,
UBE2J2 isoform 3 (UniProt Q8N2K1),0.037,,,-0.154,,0.041,,-0.072,,0.213,-0.067,0.1,,-0.299,-0.039,0.013,,0.028,-0.12,0.156
TXNRD1 isoform 7 (UniProt Q16881),-0.124,,,-0.052,,-0.051,,-0.083,,-0.214,0.065,-0.171,,-0.227,0.171,,,,0.001,0.21
WARS1 (UniProt G3V227),0,,,-0.164,,,,,,-0.115,,,,-0.084,,-0.42,,0.045,,
XRCC1 (UniProt P18887),,,,0,,,,-0.011,,,0.064,,,-0.211,,0.123,0.063,-0.183,0.019,0.228
TRIM5 (UniProt Q9C035),,,,-0.088,,,,-0.219,,-0.006,0.137,,,0.024,,0.013,0.133,-0.085,,
XAB2 (UniProt Q9HCS7),,,,-0.092,,,-0.151,,0.011,,,,0.038,0.298,,,0.125,,,
WARS1 (UniProt G3V277),-0.008,-0.065,0.039,,-0.034,,0,0.029,-0.131,-0.302,0.025,,0.001,,,,,-0.52,-0.116,-0.047
